Test results taken from the supplement of paper PMC6555819.

Tests used:
Test in all cases: PBM binding z-score (relative to random genomic background probes); higher = stronger binding; sequences stand for … in GC…GCGATTGACAGCGTAGAATGAAGG
[1] = tested on: RARb homodimer (NR concentration 270 nM)
In short: (§1)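 The probes on custom Agilent 4×180K protein-binding microarrays were double-stranded, with 34-nt variable regions bearing direct-repeat seeds, single-nucleotide variants, half-site ablations and random human genomic background sequences. Incubation lasted 1 h with ligand-free nuclear receptor dimers in PBS pH 7.4, 2% milk, 0.02% Triton X-100, 1 mM DTT, 0.2 mg/mL BSA and 0.4 mg/ml salmon testes DNA. Antibodies against each partner (one per run) detected bound dimers, and fluorescence scans were regression-normalized. Binding z-scores take the random background probes as reference.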

[2] = tested on: RARg:RXRa (NR concentration 270 nM, RXRa partner concentration 90 nM)
In short: as §1

[3] = tested on: RARg homodimer (NR concentration 270 nM)
In short: as §1

[4] = tested on: RXRa DBDmut IVT, anti-RXR (DBD mutation: RXRa K156A/R161A, NR concentration 90 nM)
In short: as §1

[5] = tested on: RXRa homodimer (NR concentration 180 nM)
In short: as §1

[6] = tested on: THRa:RXRa (NR concentration 90 nM, RXRa partner concentration 90 nM)
In short: as §1

[7] = tested on: THRa homodimer (NR concentration 90 nM)
In short: as §1

[8] = tested on: VDR homodimer (NR concentration 270 nM)
In short: as §1

Sequence | PBM binding z-score [1] | PBM binding z-score [2] | PBM binding z-score [3] | PBM binding z-score [4] | PBM binding z-score [5] | PBM binding z-score [6] | PBM binding z-score [7] | PBM binding z-score [8]
CGTCCAAGGTTATAGGAGGTCAGTGAAGACAGAT | 3.79 | 3.62 | 3.5 | 1.48 | 2.87 | 4.89 | 1.69 | 2.1
ATGTGTAGGTTAGCTGGGGTCATTCAGACTAGGC | 3.72 | 4.37 | 3.19 | 2.08 | 5.51 | 5.15 | 3.53 | 5.92
TAGCCTAGGTCATGGGGCAGTATACCACGCGAAC | 2.71 | 4.3 | 4.2 | 0.354 | 3.61 | 3.23 | 1.44 | 0.585
CCTACTGGGCCAAAGGTCATTTATTCCAATGCTC | 4.42 | 5.3 | 4.03 | 1.55 | 6.1 | 3.27 | 0.735 | 3.04
TATACAGGGTCAAAGGCCAGCGTACGAATGTCGA | 3.48 | 5.75 | 4.83 | 2.96 | 7.31 | 3.54 | 0.731 | 2.16
TCTGCTAGGTAAACGATGGTCAGCTAATCTGCTA | -0.48 | -0.193 | -0.441 | -0.148 | 0.132 | -0.11 | -1.01 | -0.963
TCTTGTAGATCGGCAGGTTAAGAAAGCTGGCCAA | 0.124 | -0.0429 | -0.399 | 0.729 | 0.269 | 0.308 | -0.309 | -0.0576
ACTAGCAGGCCAAGTTTGGGTCGCTCAAACAAAG | 0.422 | 0.182 | -0.0192 | -0.368 | -0.399 | 0.704 | -0.599 | -0.503
TCTAGCAGGCCAGAGGGTCACTCAAGAGGTACGG | 2.8 | 2.56 | 2.39 | -0.167 | 2.61 | 1.54 | -0.299 | 0.59
GGAACGAGGACAAGTTGATAGCAGAGTTTGATGG | 0.51 | 0.796 | 1.26 | 1.62 | 0.0511 | 2.53 | 1.58 | 0.892
CCAGACAGGTGAGAAGGTAACTCACCCTCGATTA | 0.972 | 0.89 | 0.67 | 0.134 | 0.806 | 0.55 | 0.193 | -0.0144
TAGCCTAGGACATGGGCCAGTATACCACGCGAAC | -0.0727 | -0.00552 | 0.0243 | -0.981 | -0.0222 | 0.476 | 0.11 | -0.526
ATCTCTAGGTAACCAAGGTCAGTGAATGCCGAAC | 3.5 | 2.62 | 2.69 | 0.51 | 2.14 | 3.31 | 2.53 | 1.52
TGAATCAGGTTATAAGATCAGGGAACGTTGCAAA | -0.228 | 0.24 | 0.42 | -0.671 | 0.358 | 0.505 | -0.129 | 0.0493
GCTGCTAGGTCTGGTTGGTCAGCTAACGGGTACG | 0.178 | -0.569 | -0.564 | -0.198 | -0.753 | -0.722 | -0.243 | -0.214
ACTAGTTGGTCCGCTGAGGTCACACACAATTCGG | 3.85 | 3.69 | 2.81 | 1.37 | 3.71 | 4.4 | 5.42 | 4.08
TCTGCTAGGTCGGTTGGTCAGCTAACGAGCTGCC | 0.194 | 0.057 | 0.0646 | -0.000892 | -0.389 | -0.409 | -0.643 | -0.816
CCTACTGGGCCAAGGTTATTGATCAGTCAAAGCA | 0.487 | 0.504 | 0.249 | -0.428 | 0.318 | 0.787 | 0.234 | -0.0593
CCTACTGGGCCAGGAAAGGTCATTGATTCAGTGA | 4.32 | 4.28 | 3.54 | -0.114 | 4.36 | 3.44 | 0.626 | 1.99
ATATGTAGGTTACATCCGGGTCGTTCAGGCTATG | 1.5 | 1.78 | 1.28 | 1.22 | 1.54 | 2.53 | 1.24 | 1.82
ACAGACAGGTGATGAAGGTAACTCATGCTATCAT | 0.0338 | 0.394 | 0.615 | -0.0265 | 0.382 | 0.149 | -0.485 | -0.456
CCGAGTAGATTATGGGGCATTCAGGCAACGGTGA | 0.0129 | -0.113 | 0.0692 | 0.349 | -0.0432 | 0.271 | -0.141 | -0.481
TCATATAGGTAAATGCTAGGTGAAACTCCGATCT | 0.638 | 0.657 | 0.3 | 1.3 | 0.917 | 1.65 | 0.67 | 0.32
CAAACTAGGTGACAGAGGTCAAAGTCCGTGCGTA | 4.61 | 5.54 | 4.74 | 2.18 | 6.14 | 4.15 | 1.75 | 4.09
TGAATGACGTTATAAGATCAGGGAACGTTGCAAA | -0.513 | 0.43 | 0.292 | -0.941 | 0.24 | -0.021 | -0.323 | -0.203
TCATATAGGTAATACAGGTAAAAGTCGGCATCTA | -0.0506 | 0.506 | 0.536 | 1.9 | 1.21 | 0.497 | 0.159 | 0.0521
GCTGCTAGGTCAGATTGGTCAGCTAACGGGTACG | 2.58 | 2.22 | 3.18 | 0.569 | 1.11 | 1.73 | 0.354 | 0.117
CTCGAAAGGTCGGTTGAGGTGAGAATACGGATAA | 2.21 | 3 | 3.18 | 0.839 | 2.33 | 4.84 | 1.13 | 0.742
